# Reference: PubChem BioAssay
# Calls of active or inactive are those of the source.
# Experiments:
# [1] = tested on: Plasmodium falciparum Sir2 (PF13_0152, Sir2A); assay: pfSir2 binders on small-molecule microarrays, primary screen, biochemical, small-molecule microarray, 635 nm fluorescence (AID 1098); conditions: small-molecule microarray binding, fluorescence 635 nm; higher = more signal;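 also: score merges spot fluorescence intensity with its signal-to-noise ratio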
# [2] = small-molecule microarray binders of probe aDKK1, primary screen, biochemical, biotinylated probe, 635/667 nm fluorescence (AID 1099); conditions: higher = more signal;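 also: score merges 667nm spot fluorescence with signal to noise across triplicate slides; reference of the scale not given here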
# [3] = small-molecule microarray binders of probe aCHRDL2, primary screen, biochemical, biotinylated probe, 635/667 nm fluorescence (AID 1100); conditions: higher = more signal
# [4] = splicing luciferase reporter signal modulators, primary screen, spliceosome inhibition project, cell-based, HEK293, splice +/- reporter (AID 1101); conditions: luminescence, 24 h, higher = more signal, called active from +8 up or from −8 down;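 also: HEK293 cells carrying a splicing-competent luciferase reporter gene; test concentration not given here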
# [5] = biological target: Fibroblast growth factor 10 (Homo sapiens) (UniProt O15520); assay: FGF10 binders on small-molecule microarrays, primary screen, biochemical, small-molecule microarray, 635 nm fluorescence (AID 1102); conditions: FGF10 binding, fluorescence 635 nm, higher = more signal
# Sequence of Fibroblast growth factor 10 (Homo sapiens) (O15520 whole entry, looked up): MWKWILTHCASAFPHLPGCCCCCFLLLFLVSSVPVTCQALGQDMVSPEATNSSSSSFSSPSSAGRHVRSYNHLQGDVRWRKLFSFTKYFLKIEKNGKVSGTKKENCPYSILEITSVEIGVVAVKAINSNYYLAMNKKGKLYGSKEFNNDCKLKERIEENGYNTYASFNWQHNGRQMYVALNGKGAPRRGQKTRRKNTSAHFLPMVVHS
# [6] = tested on: glycogen synthase kinase-3 (GSK3A per assay name; protocol says GSK3B); assay: GSK3 binders on small-molecule microarrays, primary screen, biochemical, small-molecule microarray, 635 nm fluorescence, GSK3A (AID 1103); conditions: small-molecule microarray binding, fluorescence 635 nm; higher = more signal; also: the record names both GSK3A and GSK3B
# [7] = biological target: Epidermal growth factor receptor (Homo sapiens) (UniProt P00533); assay: EGFR binders on small-molecule microarrays, primary screen, biochemical, small-molecule microarray, 635 nm fluorescence (AID 1104); conditions: EGFR binding, higher = more signal;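 also: score merges 667 nm emission intensity with spot signal to noise over triplicate slides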
# Sequence of Epidermal growth factor receptor (Homo sapiens) (P00533 whole entry, looked up): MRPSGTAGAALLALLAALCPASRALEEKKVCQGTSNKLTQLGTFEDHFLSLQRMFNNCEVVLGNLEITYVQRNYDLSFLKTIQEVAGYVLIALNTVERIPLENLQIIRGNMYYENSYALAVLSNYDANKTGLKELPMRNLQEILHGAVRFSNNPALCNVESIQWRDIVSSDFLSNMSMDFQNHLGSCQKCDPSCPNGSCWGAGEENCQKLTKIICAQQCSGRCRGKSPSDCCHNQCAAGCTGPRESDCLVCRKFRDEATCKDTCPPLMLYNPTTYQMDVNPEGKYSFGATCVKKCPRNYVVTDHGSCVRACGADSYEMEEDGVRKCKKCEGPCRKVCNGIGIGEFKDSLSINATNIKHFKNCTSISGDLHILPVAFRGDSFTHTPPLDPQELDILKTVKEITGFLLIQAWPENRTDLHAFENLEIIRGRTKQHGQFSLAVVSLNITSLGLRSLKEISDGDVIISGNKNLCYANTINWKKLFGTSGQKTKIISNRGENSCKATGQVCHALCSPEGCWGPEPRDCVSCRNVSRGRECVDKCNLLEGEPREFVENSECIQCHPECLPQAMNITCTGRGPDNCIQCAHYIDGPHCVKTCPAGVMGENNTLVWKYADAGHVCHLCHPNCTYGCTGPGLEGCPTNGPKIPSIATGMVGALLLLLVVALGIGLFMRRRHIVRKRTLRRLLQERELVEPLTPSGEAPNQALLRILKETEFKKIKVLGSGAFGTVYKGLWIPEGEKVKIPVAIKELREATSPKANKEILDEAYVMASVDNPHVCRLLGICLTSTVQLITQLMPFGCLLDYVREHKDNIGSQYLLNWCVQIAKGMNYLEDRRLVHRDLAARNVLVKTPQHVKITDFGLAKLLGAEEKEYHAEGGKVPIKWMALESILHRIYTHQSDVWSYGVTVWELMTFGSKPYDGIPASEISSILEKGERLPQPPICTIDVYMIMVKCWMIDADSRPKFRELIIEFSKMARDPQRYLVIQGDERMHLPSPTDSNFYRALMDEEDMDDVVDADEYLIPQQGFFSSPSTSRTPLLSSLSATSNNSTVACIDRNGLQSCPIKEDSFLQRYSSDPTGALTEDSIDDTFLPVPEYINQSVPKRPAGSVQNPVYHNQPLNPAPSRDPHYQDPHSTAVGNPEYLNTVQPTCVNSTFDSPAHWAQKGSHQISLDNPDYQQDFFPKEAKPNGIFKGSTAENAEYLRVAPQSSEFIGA
# [8] = biological target: Follistatin-related protein 3 (Homo sapiens) (UniProt O95633); assay: FSTL3 binders on small-molecule microarrays, primary screen, biochemical, small-molecule microarray, 635 nm fluorescence (AID 1105); conditions: FSTL3 binding, higher = more signal;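 also: score merges emission near 667 nm and signal to noise per printed spot across three slides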
# Sequence of Follistatin-related protein 3 (Homo sapiens) (O95633 whole entry, looked up): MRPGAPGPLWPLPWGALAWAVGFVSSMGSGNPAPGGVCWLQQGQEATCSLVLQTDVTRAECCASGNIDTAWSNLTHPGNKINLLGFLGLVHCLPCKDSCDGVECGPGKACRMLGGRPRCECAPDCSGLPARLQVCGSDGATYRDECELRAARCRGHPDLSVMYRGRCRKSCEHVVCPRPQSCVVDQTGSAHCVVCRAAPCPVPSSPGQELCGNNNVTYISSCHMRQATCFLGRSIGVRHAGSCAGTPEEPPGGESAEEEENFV
# [9] = biological target: Dickkopf-related protein 1 (Homo sapiens) (UniProt O94907); assay: DKK1 binders on small-molecule microarrays, primary screen, biochemical, small-molecule microarray, 635 nm fluorescence scan (AID 1106); conditions: DKK1 binding, higher = more signal;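 also: score merges emission near 667 nm with signal to noise over three replicate slides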
# Sequence of Dickkopf-related protein 1 (Homo sapiens) (O94907 whole entry, looked up): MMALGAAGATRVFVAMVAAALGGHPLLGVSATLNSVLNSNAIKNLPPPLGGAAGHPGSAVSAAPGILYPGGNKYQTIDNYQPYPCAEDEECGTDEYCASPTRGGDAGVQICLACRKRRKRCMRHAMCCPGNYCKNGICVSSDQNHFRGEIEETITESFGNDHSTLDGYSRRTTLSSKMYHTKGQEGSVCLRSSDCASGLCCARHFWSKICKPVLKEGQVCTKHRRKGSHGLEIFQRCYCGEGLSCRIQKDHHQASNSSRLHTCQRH
# [10] = tested on: Inhibin beta A chain (activin A); assay: INHBA (activin A) binders on microarrays, primary screen, biochemical, small-molecule microarray, 635 nm fluorescence scan (AID 1107); conditions: small-molecule microarray binding, higher = more signal;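 also: mouse activin A protein probed at 4.33 µg/mL on printed slides; score merges bound-protein fluorescence near 667 nm with spot signal-to-noise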
SMILES,composite z-score [1],composite z-score [2],composite z-score [3],z-score [4],composite z-score [5],composite z-score [6],composite z-score [7],composite z-score [8],composite z-score [9],composite z-score [10]
CCOC(=O)C1=CCC(c2ccc(C)cc2)N(S(=O)(=O)c2ccc(C)cc2)C1 (stereo not given),0.751,0.524,0.845,-0.688 (inactive),0.129,0.301,-0.136,0.058,0.0296,1.42
Cc1ccc(C(C)CC(O)C2C=CC3C(=O)N(c4ccccc4)C(=O)C3N2Nc2ccc([N+](=O)[O-])cc2)o1 (stereo not given),0.883,-0.199,0.904,0.907 (inactive),0.938,1.27,0.152,0.904,0.0201,0.77
OC([C@@H]1CC(c2ccccc2)=NO1)[C@H]1CC(c2ccccc2)=NO1 (stereo not given in full),-0.345,-0.29,-0.136,-0.247 (inactive),0.0725,-0.453,-0.29,0.031,0.446,0.672
COc1ccc(C(=O)O[C@H]2CC[C@]3(C)C4=C(CCC3C2(C)C)[C@]2(C)CC[C@H]([C@H](C)CCCC(C)C)[C@@]2(C)CC4)cc1 (stereo not given in full),0.0931,-0.287,-0.384,-0.968 (inactive),0.205,0.751,0.302,0.561,0.458,0.225
C=CCN1C(=O)[C@@]2(O[C@@H](CCO)[C@H]([Si](C)(C)c3ccc(OC)cc3)[C@H]2C)c2cc(NC(=O)c3ccc(OC)cc3)ccc21,0.45,-0.138,-0.46,-0.491 (inactive),1.09,0.587,0.424,0.722,0.532,1.32
C=C/C=C/[C@H]1C(=C)CN([C@@H](Cc2ccccc2)C(=O)OC)[C@@H]1[C@H](O)Cc1ccccc1,-0.181,-0.167,0.44,1.04 (inactive),-0.557,-0.546,-1.23,-0.542,-0.306,0.97
CCOC(=O)C=Cc1cc([N+](=O)[O-])ccc1O,-0.551,-0.14,-0.134,-1.72 (inactive),-0.395,-0.398,-0.899,-0.971,-0.693,-0.855
O=C1OCC=C[C@H]2OC34C=CCN(CCN5CCOCC5)C(=O)[C@H]3N(CCCO)C(=O)[C@@H]4[C@@H]12 (stereo not given in full),0.112,-0.218,-0.0654,-1.52 (inactive),-0.116,0.394,-0.0604,0.292,0.163,0.715
C=CCNC(=O)[C@@H]1[C@H]2C(=O)O[C@H](c3ccccc3)[C@H](c3ccccc3)N2[C@H](c2ccccc2OCCO)[C@@]12C(=O)N(C(=O)OCCOC)c1ccc(C#CCNC(N)=O)cc12,1.43,0.0834,0.447,-0.938 (inactive),0.738,0.581,0.444,0.921,-0.0253,0.38
C[C@@H]1ON(c2cccc(C(=O)OC(C)(C)C)c2)[C@H](c2ccc(Br)cc2)[C@H]1C(=O)N1C(=O)OC[C@H]1Cc1ccccc1,0.801,-0.155,-0.319,-0.0916 (inactive),1.15,0.962,0.51,1.03,0.693,0.272
O=C1OCCC/C=C\[C@H]2OC34C=CCN(Cn5nnc6ccccc65)C(=O)[C@H]3N(CCCCCCO)C(=O)[C@@H]4C12 (stereo not given in full),1.53,-0.234,0.489,-1.57 (inactive),-1.41,-0.662,-0.636,-0.321,-0.774,1.12
C=CCN(Cc1ccccc1)C(=O)C(c1cccs1)N(CCOCCO)C(=O)/C=C\C(=O)O (stereo not given),0.342,0.179,0.251,-1.62 (inactive),-2.23,-0.869,-2.04,-1.27,-2.6,-2.43
C=CCNC(=O)[C@H]1[C@@H]2C(=O)O[C@@H](c3ccccc3)[C@@H](c3ccccc3)N2[C@@H](c2ccc(OCCO)cc2)[C@]12C(=O)Nc1ccc(C#CC3=CCCCC3)cc12,1.25,-0.488,0.171,-1.24 (inactive),0.929,1.05,0.293,0.881,0.183,0.543
COCCCNC(=O)[C@@]1(Cc2ccccc2)N=C(c2ccc(OCCCO)cc2)O[C@H]1c1ccccc1,1.19,1.22,1.28,0.272 (inactive),0.849,1.02,-0.804,-0.569,-0.728,1.01
COCCOC(=O)N1C(=O)[C@@]2(c3cc(C#CCCO)ccc31)[C@H](C(=O)Nc1nc3ccccc3s1)[C@H]1C(=O)O[C@H](c3ccccc3)[C@H](c3ccccc3)N1[C@@H]2c1ccc(OCCO)cc1,1.27,0.385,-0.284,-0.021 (inactive),1.11,0.687,0.432,1.2,0.31,0.0763
COCCCNC(=O)[C@@]1(Cc2ccccc2N=[N+]=[N-])N=C(c2ccc(OCCCO)cc2)O[C@H]1c1ccccc1N=[N+]=[N-],1.34,1.04,1.25,1.87 (inactive),0.935,0.82,0.372,0.937,-0.138,0.797
CC(=O)NCCCC[C@@H]1NC(=O)[C@@H]2C[C@H](C(=O)NCCCCCCNC(=O)CS)[C@H](c3cccc(OCCO)c3)N2C1=O,1.76,-0.0828,0.466,-0.289 (inactive),0.639,1.12,0.37,0.325,0.791,0.388
CN1C(=O)C2C=CC(C(O)C3CCCCC3)N(Nc3ccc([N+](=O)[O-])cc3[N+](=O)[O-])C2C1=O (stereo not given),0.912,0.778,0.906,1.84 (inactive),0.911,0.323,0.374,1.29,-0.33,0.738
O=C1O[C@H](c2ccccc2)[C@H](c2ccccc2)N2[C@H]1[C@@H](C(=O)O)[C@]1(C(=O)Nc3ccc(C#CCCO)cc31)[C@H]2c1ccc(O)cc1,0.218,1.13,1.14,-0.765 (inactive),-0.378,-0.222,-0.289,-0.321,-0.572,1.18
[N-]=[N+]=Nc1ccccc1C[C@@]1(C(=O)NCCN2CCOCC2)N=C(c2ccc(OCCCO)cc2)O[C@@H]1c1ccccc1,1.57,0.532,0.915,-0.724 (inactive),1.35,1.29,0.245,1.21,0.461,0.847
C=CCOC(=O)[C@H]1[C@@H]2C(=O)O[C@@H](c3ccccc3)[C@@H](c3ccccc3)N2[C@@H](c2ccc(OCCOC(=O)[C@@H]3C[C@@H]4C(=O)N[C@@H](CCCC[N+](C)(C)C)C(=O)N4[C@@H]3c3ccc(O)cc3)cc2)[C@]12C(=O)Nc1ccccc12,1.05,0.415,-0.372,-0.794 (inactive),0.805,1.3,0.383,1.24,0.716,-0.0117
COc1ccc(C(=O)Nc2cccc(CN3C(=O)[C@]4(O[C@H](CCO)[C@@H]([Si](C)(C)c5ccc(OC)cc5)[C@@H]4C)c4ccccc43)c2)cc1,1.44,0.541,0.223,1.3 (inactive),0.691,0.901,0.0077,0.742,0.331,1.26
CCCCN1CC=CC23O[C@@H]4C=CCOC(=O)[C@@H]4[C@H]2C(=O)N(CCCCCO)[C@@H]3C1=O (stereo not given in full),1.15,-0.159,0.641,-0.248 (inactive),-0.828,-0.656,-0.945,-1.39,-1.03,-0.0355
CC(=O)NCCCC[C@@H]1NC(=O)[C@@H]2C[C@H](C(=O)NCCCCN(C)C)[C@H](c3cccc(OCCO)c3)N2C1=O,1.4,-0.0978,0.529,0.805 (inactive),0.556,0.117,-0.12,0.227,0.0332,-0.609
O=C(NCc1ccccc1)[C@@]1(Cc2ccccc2)N=C(c2ccc(OCCCO)cc2)O[C@H]1c1ccccc1,0.652,1.15,1.23,0.915 (inactive),0.366,0.3,-0.47,0.448,-0.996,0.425
CN1C(=O)C2C=CC(C(O)Cc3ccccc3)N(Nc3ccccc3)C2C1=O (stereo not given),0.36,0.645,0.898,-0.00929 (inactive),0.235,-0.442,-0.389,-0.0978,-0.549,0.437
Cc1ccc(S[C@]2(C(=O)NC3CC3)CC(=O)N(C3Cc4ccccc4C3)[C@@H]2c2ccc(CO)cc2)cc1,1.65,0.245,0.806,-0.983 (inactive),-0.451,-0.15,-0.876,-0.809,-1.02,-0.139
COCCOC(=O)N1C(=O)[C@@]2(c3cc(C#CC4=CCCCC4)ccc31)[C@H](C(=O)N1CCc3cc(OC)c(OC)cc3C1)[C@H]1C(=O)O[C@H](c3ccccc3)[C@H](c3ccccc3)N1[C@@H]2c1ccc(OCCO)cc1,0.563,0.0129,-0.134,0.342 (inactive),1.3,1.3,0.649,1.03,0.8,0.706
